Assay results as given in PubChem BioAssay AID1117319 (Southern Research Institute, 2015).
“And” between values parts separate entries of the source, which are not always exact repeats. Equal entries are not always repeated. About 1,500 (0.58%) of roughly 260,000 compounds were called active. About 5% were inconclusive and are not listed.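 How the source made its calls: active means inhibition above a set limit at one or more doses, reproduced on every date tested; inconclusive means results disagree between test dates, or hit never tested in dose response; inactive means the rest.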 These entries were drawn from the full list. Results with a measured potency or affinity are listed apart.

target: Virion infectivity factor (Human immunodeficiency virus type 1 group M subtype B (isolate BH10)) + Virion infectivity factor (Human immunodeficiency virus type 1 group M subtype B (isolate BRU/LAI)) + Virion infectivity factor (Human immunodeficiency virus type 1 group M subtype B (isolate PCV12)) + Virion infectivity factor (Human immunodeficiency virus type 1 group M subtype B (isolate HXB2)) + DNA dC->dU-editing enzyme APOBEC-3G (Homo sapiens) (UniProt P69720+P69721+P69722+P69723+Q9HC16); assay: HIV-1 Vif–A3G interaction blockers – biochemical, TR-FRET, GST-Vif 1-94, biotin-A3G peptide, dose response retest, primary screen (AID 1117319); settings: TR-FRET GST-Vif / biotin-A3G peptide binding; stronger effect = higher value;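 further: Vif residues 1-94 fused to GST binding biotinylated APOBEC3G peptide 110-148; 0% = full assay without inhibitor and 100% = GST in place of GST-Vif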

inhibition, inactive:
CCc1c(C#N)c(SCCC(=O)Nc2cccc(OC)c2)nc2c1C(=O)CC(C)(C)C2 -3.29%
CC(C)(Cc1ccccc1)NC(=O)C(=O)c1cn(CC(=O)N2CCOCC2)c2ccccc12 6.86%
O=C(/C=C/c1ccccc1F)c1cccc([N+](=O)[O-])c1 -5.2%
O=C(CN(C(=O)CNS(=O)(=O)c1ccc(F)cc1)c1ccc(F)cc1)NCc1ccco1 -4.81%
Cc1ccc(/C=N/N2CCN(Cc3ccccc3)CC2)cc1 -2.27%
CC(=O)Nc1ccc(NC(=O)CSc2nnc(CNc3ccc(F)cc3)n2CC2CCCO2)cc1 (configuration not stated) -7.5%
Cc1ccc(NCc2nnc(SCC(=O)Nc3ncc(C)s3)n2CC2CCCO2)c(C)c1 (configuration not stated) -1.98%
COC(=O)Cn1ncc2c3ccccc3n(C)c2c1=O 4.81%
CC(=O)N(c1ccc2oc(=O)sc2c1)S(=O)(=O)c1ccccc1 7.75% and 2.73%
COc1ccc(OC)c(S(=O)(=O)N(C(C)=O)c2ccc3oc(=O)sc3c2)c1 13.9%
CCC(C)NC(=O)C1CCC(CNS(=O)(=O)c2ccc3c(c2)CC(C)N3C(C)=O)CC1 (configuration not stated) 4.98%
CCCOC(=O)c1c(NC(=O)CCC(=O)O)sc2c1CCCCC2 8.05%
Cc1ccc(OCCNC(=O)c2ccccc2N)cc1 8.93%
CC(=O)C1=C(c2ccccc2)NC(=O)NC1c1ccccc1OCC(=O)Nc1ccccc1 (configuration not stated) -2.45%
S=C(NCCc1ccccc1)Nc1ncccn1 4.03%
O=C(N/N=C/c1ccc[nH]1)c1ccc(COc2cccc3cccnc23)cc1 9.25%
O=C1CCC/C(=N\NC(=O)c2ccc(CSc3cccc4cccnc34)cc2)C1 5.86%
CC(Nc1nc(-c2ccccc2O)nc2ccccc12)c1ccccc1 (configuration not stated) 4.08%
CCOc1ccc(-c2cc(N3C(=O)Nc4ccccc4N3O)on2)cc1 19.2%
O=c1cc(-c2ccc(O)cc2)oc2ccc(O)cc12 28.2%
COc1c(O)c(O)c2oc(-c3ccccc3)cc(=O)c2c1OC -3.24%
O=C(O)c1ccccc1C(=O)NC1CCCc2ccccc21 (configuration not stated) -5.37%
Cc1cc(C)c(NC(=O)CN(C)CC(=O)N(C)CC(=O)Nc2c(Cl)cccc2Cl)c(C)c1 -11.3%
COc1ccc(CCNC(=O)COC(=O)/C=C/c2cccs2)cc1 8.83%
Cc1nn(-c2ccccn2)c2c1-c1nc(N)ncc1CC2 5.31%
C=C(C)C1Cc2c(C)nn(-c3ccccn3)c2C1 (configuration not stated) -1.81%
Nc1nc(SCC(=O)c2c(N)n(Cc3ccccc3)c(=O)[nH]c2=O)n[nH]1 -2.67%
CCCC(=O)NC(Nc1c(C)n(C)n(-c2ccccc2)c1=O)C(Cl)(Cl)Cl (configuration not stated) -6.76%
COc1ccc(CNS(=O)(=O)c2c(C)[nH]c(C)c2C(=O)N2CCCCC2)cc1 -4.48%
CCOC(=O)Cc1cc(=O)n2[nH]c(-c3ccccc3)cc2n1 3.98%
CCOC(=O)Cc1cc(=O)n2[nH]c(C(C)(C)C)cc2n1 2.01%
Cc1nc2ccc(N=NC3=C(O)CCCC3=O)cc2s1 19.7%
CC(=O)N1CCc2cc(N=NC3=C(O)CCCC3=O)ccc21 11.2%
O=C1CCCC(O)=C1N=Nc1ccc(Cl)c(Cl)c1 -7.94%
CC1(C)CC(=O)C(N=Nc2ccc(S(=O)(=O)N3CCOCC3)cc2)=C(O)C1 4.95%
O=C1CCCC(O)=C1N=Nc1ccc2ncsc2c1 1.8%
O=C1CCCC(O)=C1N=Nc1cccc(S(=O)(=O)N2CCOCC2)c1 -9.52%
O=Cc1cc(N=Nc2cccc(C(=O)O)c2)ccc1O 8.26%
O=C(O)c1cccc(N=NN2CCOCC2)c1 0.39%
Cc1cc(C)c2c(N)c(C(=O)N3CCc4ccccc4C3)sc2n1 2.97%
O=C(CSc1ccccc1C(=O)O)NC12CC3CC(CC(C3)C1)C2 -8.39%
COC(=O)C1=C(C)OC(N)=C(C#N)C1c1ccsc1 (configuration not stated) -0.64%
Cc1ccc(/C=C/C(=O)Nc2nnc(C)s2)o1 30.1%
O=C(/C=C/c1ccc(F)cc1)Nc1cccc(S(=O)(=O)N2CCOCC2)c1 -3.16%
COc1ccc(NC(=O)/C=C/c2ccc(C)o2)cc1S(=O)(=O)N1CCOCC1 22.6%
Cc1cnc(NC(=O)/C=C/c2ccc(Br)o2)s1 20.7%
Cc1ccc(/C=C/C(=O)Nc2ccc(S(N)(=O)=O)cc2)o1 5.06%
Cc1ccc(/C=C/C(=O)Nc2ccncc2)o1 26.1%
Cc1cc(-c2nnc(CCC(=O)N3CCN(Cc4cccc(F)c4)CC3)o2)c(C)o1 -7.15%
COc1ccc(OC)c(CN2CCN(C(=O)c3cccs3)CC2)c1 1.09%
COc1ccc(Oc2nc(-c3cccnc3)nc3ccccc23)cc1 -18.5%
CCC(OC(=O)c1nsc(Cl)c1Cl)C(=O)NC(C)(C)CC (configuration not stated) -6.48%
CC(NC(=O)c1cccc(S(=O)(=O)N2CCN(Cc3ccccc3)CC2)c1)c1ccc(Cl)cc1 (configuration not stated) 3.65%
CCOC(=O)c1cn2nc(Oc3ccc(NC(C)=O)cc3)ccc2n1 -0.1%
CC(NC(=O)c1ccc2nc(Cc3cccc(Cl)c3)oc2c1)c1ccncn1 (configuration not stated) 0.5%
CN(C)C(=O)CCc1ccc2c3c([nH]c2c1)[C@]1(CCC2CCCC2)[C@@H](C(=O)N2CCOCC2)C[C@H](CC(=O)NCCC2=CCCCC2)C(=O)N1CC3 4.07%
CCOc1ncccc1C(=O)OCC(=O)NC1CCCCCC1 -6.35%
Cc1cc(S(=O)(=O)Nc2ncnc3sccc23)ccc1F 1.05%
CCOC(=O)C(C)/C(C)=N/NC(=O)CCC(=O)Nc1cc(C)ccc1C (configuration not stated) 3.1%
CCOC(=O)c1nc(C)n(-c2ccc(Cl)cc2Cl)n1 23.2%
CCOC(=O)c1nn(-c2ccccc2C)c(=O)c(C#N)c1C 12.1%
O=C(Oc1c(-c2ccccc2)oc2ccccc2c1=O)c1ccccc1 -7.08%
N#Cc1c(-c2ccc(Cl)cc2)c2c([nH]c1=S)CCCC2 -9.58%
Cc1ccc(-c2c(C(=O)Nc3ccccc3C)c(C)[nH]c(=S)c2C#N)o1 17.8%
Cc1ccccc1NC(=O)c1c(C)[nH]c(=S)c(C#N)c1-c1ccc(Cl)cc1 -0.84%
COc1ccc(-c2c3c([nH]c(=S)c2C#N)CCC3)cc1 -9.25%
N#Cc1c(-c2cccnc2)c2c([nH]c1=S)CCCC2 28.4%
COc1ccc(OC)c(-c2c3c([nH]c(=S)c2C#N)CCCC3)c1 -14.3%
CC(=O)OC1CC[C@@]2(C)C(CCC3C2CC(=O)[C@@]2(C)C3CC3CC(C)=CC(=O)C32)C1 (some centres not stated) -1.09%
CC(Oc1ccccc1F)C(=O)NNC(=O)CCS(=O)(=O)c1ccccc1Cl (configuration not stated) 3.79%
CC1CC(C)(C)NC(=S)N1CCC(=O)N1CCc2ccccc2C1 (configuration not stated) -8.29%
CC1(C)C(=O)NCCN1C(=O)CCC(=O)O -4.36%
Cc1ccc(CNC(=O)C2CC3Cn4c(nc5cc6ccccc6cc54)C3N2C)o1 (configuration not stated) 5.41%
O=C(CSc1ccc(-c2nc3ccccc3[nH]2)cn1)Nc1ccc(S(=O)(=O)N2CCCC2)cc1 -5.26%
O=C(CSc1nnc(NC(=O)c2cccc(Cl)c2)s1)NCC1CCCO1 (configuration not stated) 3.82%
CCOc1cc(N2CCOCC2)c(OCC)cc1NC(=O)COc1ccc2ccc(=O)oc2c1 -0.33%
COc1ccccc1C(c1nnnn1Cc1ccco1)N1CCN(c2cccc(C)c2C)CC1 (configuration not stated) 25.8%
O=C(c1cc(COc2ccc3ncccc3c2)on1)N1CCC[C@H]1CO 1.67%
COC(=O)C1CCCCN1C(=O)c1cc(COc2cccc3cccnc23)on1 (configuration not stated) 4.07%
COc1cccc(CNC(=O)CCCN2C(=O)C(c3ccccc3)Oc3cccnc32)c1OC (configuration not stated) -2.88%
CCOC(=O)C1=C(C)N(C2CCCCC2)C(=O)C1 -5.38%
COC(=O)\C(C(C)=O)=C(/C=C/C=C/N(C)C)N(C)C 27.9%
COC(=O)/C(C(C)=O)=C(/C=C/C=C/N(C)C)N(C)C 16.1%
COCCNC(=O)c1cc(-c2ccncc2)nc2ccc(S(=O)(=O)N3CCOCC3)cc12 -13.5%
CC1(C)[C@@H](O)CC[C@]2(C)[C@H]3C(=O)C=C4[C@@H]5C[C@@](C)(C(=O)O)CC[C@]5(C)CC[C@@]4(C)[C@]3(C)CC[C@@H]12 27.5%
Cc1ccc(C2C(C#N)=C(N)Oc3cc(C)oc(=O)c32)o1 (configuration not stated) -6.32%
Cc1ccc([C@H]2C(C#N)=C(N)Oc3cc(C)oc(=O)c32)o1 1.59%
CCCCCC(=O)NNC1CC(=O)N(c2ccccc2)C1=O (configuration not stated) -9.34%
C[C@H](N)c1nnc(SCc2ccc(Cl)cc2Cl)o1 1.96%
CCN1C(C)=C(C)S/C1=C1\SC(=S)N(N)C1=O 7%
O=C(O)Cn1cc(/C=N/NC(=O)c2cc3cc(Br)ccc3o2)c2ccccc21 0.84%
Cn1cc(/C=N/NC(=O)c2cc3cc(Br)ccc3o2)c2ccccc21 -7.92%
